Experimental findings from PubChem BioAssay are described below.

Active and inactive are the calls of the source.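 Rule for the calls, unless noted: active = mean z-score across replicates of 1.96 or higher in either the MELAS or the Rieske mutant cell line; inactive = the rest.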

Experiment [1] in a line: sensitizers of A549 cells to miR-34 induction, primary screen, imaging, A549 dox-inducible miR-34, nuclei and caspase counts (AID 1347080;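 active = compounds whose cell count with miR-34 switched on is under 0.7 times the count with it off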). The following applies: A549 miR-34 inducible, Hoechst nuclei count, 48 h.
A short description of experiment [2]: survival rescue of mitochondrial mutant cells in low glucose, primary screen, MELAS cybrids, Rieske KO mouse fibroblasts, CellTiter-Glo (AID 1508586;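 note: z relative to plate mean and SD of compound and empty wells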). (Cellular ATP, detected with luciferase, serves as a proxy for viable cell number.)
Where [3] appears, read: stronger effect = lower value, cell number ratio, induced over uninduced.
Setting [4] is: measured here: relative caspase fold change +Dox/-Dox.
The mark [5] stands for this setting: measured here: total cells with miR-34 induction, stronger effect = lower value.
Setting [6] is: measured here: total cells without miR-34 induction.
The mark [7] stands for this setting: MELAS cybrid survival, CellTiter-Glo 48 h, stronger effect = higher value.
Where [8] appears, read: Rieske KO mouse fibroblast survival, CellTiter-Glo 72 h.
Note: test concentration not given here.

With `CCNC(=O)CCCC=CCC1C(O)CC(O)C1C=CC(O)CCc1ccccc1` (configuration not stated), the fold change in experiment [1] (setting [3]) was 0.925 (inactive); in experiment [1] (setting [4]) it was 0.991. For the same compound, the cell count was 6700 in experiment [1] (setting [5]) and 7250 in experiment [1] (setting [6]). The z-score in experiment [2] (setting [7]) was -0.401 (inactive); in experiment [2] (setting [8]), -0.137.
On to `CNc1nc(Nc2cn(C(C)(C)C#N)nc2C)ncc1C(F)(F)F`, for which the fold change in experiment [1] (setting [3]) is 0.858 (inactive); in experiment [1] (setting [4]), 0.457. Further, the values for the cell count in experiment [1] (setting [5]) and in experiment [1] (setting [6]) were 7920 and 9230, respectively. Further, the figures for the z-score in experiment [2] (setting [7]) and in experiment [2] (setting [8]) were -0.302 (inactive) and 0.79, respectively.
As to `C#CCC(Cc1cnc2nc(N)nc(N)c2n1)c1ccc(C(=O)NC(CCC(=O)O)C(=O)O)cc1` (configuration not stated), the values for the fold change in experiment [1] (setting [3]) and in experiment [1] (setting [4]) were 1.12 (inactive) and 0.784, respectively. For the same compound, the cell count was 2390 in experiment [1] (setting [5]) and 2130 in experiment [1] (setting [6]). Also, the results for the z-score in experiment [2] (setting [7]) and in experiment [2] (setting [8]) were -0.188 (inactive) and 0.624, respectively.
On to `CCOC(=O)C1=C(N)Oc2ccc(Br)cc2[C@H]1C(C#N)C(=O)OCC` (some centres not stated), for which the values for the fold change in experiment [1] (setting [3]) and in experiment [1] (setting [4]) were 0.989 (inactive) and 0.887, respectively. The results for the cell count in experiment [1] (setting [5]) and in experiment [1] (setting [6]) were 5900 and 5960, respectively. Moreover, the z-score in experiment [2] (setting [7]) is -0.334 (inactive); in experiment [2] (setting [8]), 0.811.
On to `O=C1O[C@H](C(O)CO)C(O)C1O` (some centres not stated), for which the fold change was 0.859 (inactive) in experiment [1] (setting [3]) and 0.731 in experiment [1] (setting [4]). For the same compound, the cell count amounted to 8460 in experiment [1] (setting [5]) and 9850 in experiment [1] (setting [6]). Moreover, the figures for the z-score in experiment [2] (setting [7]) and in experiment [2] (setting [8]) were -0.207 (inactive) and -0.154, respectively.
Regarding `CC1CC[C@H]2C(C)C(O)O[C@H]3O[C@@]4(C)CC[C@@H]1[C@]32OO4` (some centres not stated), the figures for the fold change in experiment [1] (setting [3]) and in experiment [1] (setting [4]) were 0.953 (inactive) and 0.983, respectively. Besides, the cell count stood at 4540 in experiment [1] (setting [5]) and 4770 in experiment [1] (setting [6]). Further, the z-score in experiment [2] (setting [7]) is -0.379 (inactive); in experiment [2] (setting [8]) it was 0.102.
On to `CC1O[C@@H](OC2C(O)C[C@H](OC3C(O)C[C@H](OC4CC[C@@]5(C)[C@H](CC[C@@H]6[C@H]5CC(O)[C@]5(C)C(C7=CC(=O)OC7)CC[C@]65O)C4)OC3C)OC2C)CC(O)C1O` (some centres not stated), for which the fold change in experiment [1] (setting [3]) is 0.837 (inactive); in experiment [1] (setting [4]) it was 0.829. The cell count in experiment [1] (setting [5]) amounted to 400; in experiment [1] (setting [6]), 478. For the same compound, the z-score in experiment [2] (setting [7]) is 0.348 (inactive); in experiment [2] (setting [8]), -0.197.
Regarding `CC1C[C@H]2[C@@H]3CC(F)C4=CC(=O)C=C[C@]4(C)[C@]3(F)C(O)C[C@]2(C)[C@@]1(O)C(=O)CO` (some centres not stated), the fold change in experiment [1] (setting [3]) was 0.843 (inactive); in experiment [1] (setting [4]), 1.01. Besides, the cell count is 4530 in experiment [1] (setting [5]) and 5380 in experiment [1] (setting [6]). In addition, the z-score was -0.358 (inactive) in experiment [2] (setting [7]) and -0.303 in experiment [2] (setting [8]).
Consider `C=CCC1C=C(C)CC(C)CC(OC)C2O[C@@](O)(C(=O)C(=O)N3CCCC[C@H]3C(=O)OC(C(C)=CC3CCC(O)C(OC)C3)C(C)C(O)CC1=O)C(C)CC2OC` (some centres not stated), for which the fold change in experiment [1] (setting [3]) was 0.917 (inactive); in experiment [1] (setting [4]) it was 0.834. The values for the cell count in experiment [1] (setting [5]) and in experiment [1] (setting [6]) were 7870 and 8580, respectively. Moreover, the z-score was -0.545 (inactive) in experiment [2] (setting [7]) and 0.683 in experiment [2] (setting [8]).
On to `O=C(c1ccc(F)cc1)N1CCCC(c2nc(-c3ccc(F)cc3)no2)C1` (configuration not stated), for which the results for the fold change in experiment [1] (setting [3]) and in experiment [1] (setting [4]) were 0.877 (inactive) and 0.718, respectively. The cell count is 8270 in experiment [1] (setting [5]) and 9420 in experiment [1] (setting [6]). Besides, the z-score in experiment [2] (setting [7]) was -0.287 (inactive); in experiment [2] (setting [8]), -0.496.
For `CC(=O)O[C@]12COC1CC(O)[C@]1(C)C(=O)C(O)C3=C(C)C(OC(=O)C(O)C(NC(=O)OC(C)(C)C)c4ccccc4)C[C@](O)(C(OC(=O)c4ccccc4)C21)C3(C)C` (some centres not stated), the fold change in experiment [1] (setting [3]) was 1.04 (inactive); in experiment [1] (setting [4]), 0.7. The cell count turned out to be 2320 in experiment [1] (setting [5]) and 2220 in experiment [1] (setting [6]). The results for the z-score in experiment [2] (setting [7]) and in experiment [2] (setting [8]) were 6.54 (active) and -0.0789, respectively.
Consider `Cc1[nH]c(C=C2C(=O)Nc3ccc(S(=O)(=O)Cc4c(Cl)cccc4Cl)cc32)c(C)c1C(=O)N1CCCC1CN1CCCC1` (configuration not stated), for which the fold change in experiment [1] (setting [3]) is 0.833 (inactive); in experiment [1] (setting [4]), 1.46. Besides, the figures for the cell count in experiment [1] (setting [5]) and in experiment [1] (setting [6]) were 4270 and 5130, respectively. In addition, the z-score is -0.699 (inactive) in experiment [2] (setting [7]) and 0.101 in experiment [2] (setting [8]).
`Nc1nc(N)c2nc(-c3cccc(O)c3)cnc2n1`: the fold change in experiment [1] (setting [3]) is 0.989 (inactive); in experiment [1] (setting [4]) it was 0.893. Besides, the cell count in experiment [1] (setting [5]) turned out to be 6340; in experiment [1] (setting [6]), 6410. The z-score in experiment [2] (setting [7]) was 1.29 (inactive); in experiment [2] (setting [8]), -0.0279.
Consider `CN(C)C(=O)c1ccc(S(=O)(=O)c2ccc(NC(=O)C(C)(O)C(F)(F)F)c(Cl)c2)cc1` (configuration not stated), for which the fold change in experiment [1] (setting [3]) is 0.887 (inactive); in experiment [1] (setting [4]) it was 0.601. In addition, the cell count in experiment [1] (setting [5]) was determined as 6480; in experiment [1] (setting [6]) it was 7310. The values for the z-score in experiment [2] (setting [7]) and in experiment [2] (setting [8]) were -0.391 (inactive) and -0.0234, respectively.
For the compound `CC(C)c1nc(N(C)S(C)(=O)=O)nc(-c2ccc(F)cc2)c1C=CC(O)CC(O)CC(=O)O` (configuration not stated), the results for the fold change in experiment [1] (setting [3]) and in experiment [1] (setting [4]) were 0.92 (inactive) and 0.647, respectively. The cell count stood at 8010 in experiment [1] (setting [5]) and 8710 in experiment [1] (setting [6]). Besides, the results for the z-score in experiment [2] (setting [7]) and in experiment [2] (setting [8]) were 0.606 (inactive) and -0.0253, respectively.
Regarding `Cn1c(=O)cc(N2CCCC(N)C2)n(Cc2ccccc2C#N)c1=O` (configuration not stated), the results for the fold change in experiment [1] (setting [3]) and in experiment [1] (setting [4]) were 0.958 (inactive) and 0.837, respectively. The cell count in experiment [1] (setting [5]) is 8510; in experiment [1] (setting [6]) it was 8880. Further, the figures for the z-score in experiment [2] (setting [7]) and in experiment [2] (setting [8]) were -0.12 (inactive) and -0.0809, respectively.
As for `CC1CC[C@]2(C(=O)O)CC[C@]3(C)C(=CC[C@H]4[C@@]5(C)CC(O)C(O)[C@@](C)(CO)[C@@H]5CC[C@]43C)[C@H]2C1C` (some centres not stated), the fold change in experiment [1] (setting [3]) is 0.88 (inactive); in experiment [1] (setting [4]) it was 0.855. Moreover, the cell count in experiment [1] (setting [5]) was 8330; in experiment [1] (setting [6]) it was 9460. The results for the z-score in experiment [2] (setting [7]) and in experiment [2] (setting [8]) were -0.312 (inactive) and 0.68, respectively.
For the compound `CCCCCOC(=O)Nc1nc(=O)n(C2OC(C)C(O)C2O)cc1F` (configuration not stated), the fold change is 0.881 (inactive) in experiment [1] (setting [3]) and 1.03 in experiment [1] (setting [4]). In addition, the results for the cell count in experiment [1] (setting [5]) and in experiment [1] (setting [6]) were 6790 and 7710, respectively. The z-score in experiment [2] (setting [7]) is -0.294 (inactive); in experiment [2] (setting [8]), 0.792.
Take `COC(=O)[C@]12CCC(C)(C)C[C@@H]1[C@@H]1C(=O)C=C3[C@]4(C)C=C(C#N)C(=O)C(C)(C)[C@@H]4CC[C@@]3(C)[C@]1(C)CC2`: the fold change was 0.818 (inactive) in experiment [1] (setting [3]) and 0.469 in experiment [1] (setting [4]). The cell count in experiment [1] (setting [5]) was 308; in experiment [1] (setting [6]), 376. Moreover, the z-score in experiment [2] (setting [7]) was -0.649 (inactive); in experiment [2] (setting [8]), -3.82.
Take `CN1CCCC1Cc1c[nH]c2ccc(CCS(=O)(=O)c3ccccc3)cc12` (configuration not stated): the fold change in experiment [1] (setting [3]) was 0.975 (inactive); in experiment [1] (setting [4]), 1.13. Also, the cell count in experiment [1] (setting [5]) was determined as 9340; in experiment [1] (setting [6]), 9580. Besides, the z-score in experiment [2] (setting [7]) was -0.473 (inactive); in experiment [2] (setting [8]), -0.595.
On to `Cc1ccc(S(=O)(=O)c2ccc([N+](=O)[O-])o2)cc1`, for which the fold change in experiment [1] (setting [3]) was 1.58 (inactive); in experiment [1] (setting [4]), 0.353. Besides, the results for the cell count in experiment [1] (setting [5]) and in experiment [1] (setting [6]) were 1860 and 1180, respectively. The z-score in experiment [2] (setting [7]) is -1.09 (inactive); in experiment [2] (setting [8]) it was -6.94.
Regarding `O=C(C=CC=Cc1ccc2c(c1)OCO2)N1CCCCC1`, the results for the fold change in experiment [1] (setting [3]) and in experiment [1] (setting [4]) were 1 (inactive) and 0.989, respectively. Further, the cell count in experiment [1] (setting [5]) and in experiment [1] (setting [6]) was 9240 throughout. Moreover, the z-score is -0.417 (inactive) in experiment [2] (setting [7]) and 0.823 in experiment [2] (setting [8]).
